# Assay results as given in PubChem BioAssay (Tox21).
# “And” between values parts separate entries of the source, which are not always exact repeats. Equal entries are not always repeated. Records with an inconclusive call do not appear. A call without a number means that no potency is given here. The source made the active and inactive calls. Unless noted, calls come from the whole dose curve; as a rule, active = well fitted curve in the direction sought with a large enough effect in the repeat runs; inconclusive = weak or mixed curves; inactive = no such curve, though single readings can be large; an effect the other way counts as inactive or inconclusive.
# What was measured:
# [1] = target: Aryl hydrocarbon receptor (Homo sapiens) (UniProt P35869); assay: qHTS assay to identify small molecule that activate the aryl hydrocarbon receptor (AhR) signaling pathway (AID 743085); note: nearly all actives have a fitted effect of over 15% in size;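 for activation: HG2L7.5c1 human HepG2 liver cells with stably integrated DRE-driven firefly reporter; series mostly up to about 70 µM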
# Outline: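 Cell line HG2L7.5c1 (human hepatoma, 20× DRE-luc). Plated, 5 h 37C, compound/DMSO added, 24 h 37C. CellTiter-Fluor 30 min 37C → fluorescence; then ONE-Glo 30 min RT → luminescence.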
# [2] = qHTS assay to identify small molecule that activate the aryl hydrocarbon receptor (AhR) signaling pathway - cell viability counter screen (AID 743086); note: nearly all actives have a fitted effect of over 45% in size
# Outline: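 Cytotoxicity counter screen: CellTiter-Fluor signal (30 min, 37 C) in 4000 HepG2 cells/well carrying the DRE-luciferase reporter, following 24 h compound exposure at 37 C.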
# [3] = target: Peroxisome proliferator-activated receptor gamma (Homo sapiens) (UniProt P37231); assay: qHTS assay to identify small molecule agonists of the peroxisome proliferator-activated receptor gamma (PPARg) signaling pathway (AID 743094; active = well fitted activation curve with a large enough effect in the signal ratio in the repeat runs, not every such curve was filed as active; the % refers to the signal ratio)
# Outline: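 Following 5 h plating at 37C, PPARg-bla HEK293H cells receive compound or DMSO for 17 h; fluorescence intensity is recorded after LiveBLAzer B/G loading for 1 h at room temperature.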
# [4] = qHTS assay to identify small molecule antagonists of the peroxisome proliferator-activated receptor gamma (PPARg) signaling pathway - cell viability counter screen (AID 743194); note: nearly all actives have a fitted effect of over 55% in size
# Outline: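 Viability was measured as CellTiter-Glo luminescence in GeneBLAzer PPARg UAS-bla HEK293H cells. These cells had been exposed 17 h at 37 C to compounds together with rosiglitazone at 50 nM final, with the beta-lactamase readout taken in the same wells.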
# [5] = qHTS assay for small molecule agonists of the antioxidant response element (ARE) signaling pathway - cell viability counter screen (AID 743203; calls by dose curve; note: nearly all actives have a fitted effect of over 55% in size)
# Outline: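 Compounds in DMSO were pinned onto ARE-bla HepG2 cells plated 5 hrs earlier at 2,000 cells/well. Sixteen hours later at 37C/5% CO2, CellTiter-Glo was added and luminescence measured after 30 min at room temperature.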
# [6] = qHTS assay for small molecule activators of the heat shock response signaling pathway - cell viability counter screen (AID 743209); note: nearly all actives have a fitted effect of over 50% in size
# Outline: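 Counter screen for cytotoxicity in HeLa HSE-bla reporter cells. Treatment was 5 h at 37 C; viability was detected by luminescent ATP assay (CellTiter-Glo) in the same wells as the beta-lactamase read.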
# [7] = target: Peroxisome proliferator-activated receptor gamma (Homo sapiens) (UniProt P37231); assay: qHTS assay to identify small molecule antagonists of the peroxisome proliferator-activated receptor gamma (PPARg) signaling pathway (AID 743191; calls by dose curve; note: nearly all actives have a fitted effect of over 30% in size)
# Outline: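 Beta-lactamase reporter under UAS control in HEK293H PPARg-bla cells; compound treatment 17 h at 37C. Read-out: fluorescence intensity after 1 h room-temperature incubation with LiveBLAzer B/G FRET substrate.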
# [8] = qHTS assay to identify aromatase inhibitors - cell viability counter screen (AID 743084);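 note: cells stimulated with testosterone during compound exposure; nearly all actives have a fitted effect of over 55% in size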
# [9] = qHTS assay for small molecule agonists of the antioxidant response element (ARE) signaling pathway (AID 743202; active = well fitted activation curve with a large enough effect in the signal ratio in the repeat runs, not every such curve was filed as active; the % refers to the signal ratio)
# Outline: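 Quantitative high-throughput format in HepG2 cells bearing an integrated ARE-beta-lactamase reporter. Compound exposure lasted 16 h at 37 C, and fluorescence was read 2 h after adding LiveBLAzer B/G substrate at room temperature.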
# [10] = qHTS assay for small molecule activators of the heat shock response signaling pathway (AID 743210; active = well fitted activation curve with a large enough effect in the signal ratio in the repeat runs, with a control signal flat, not every such curve was filed as active; the % refers to the signal ratio;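 for activation: HeLa cells with beta-lactamase reporter driven by heat shock elements; series mostly up to about 63 µM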)
# Outline: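 HeLa HSE-bla cells, overnight plating; cpd in DMSO 5 h, 37 C; LiveBLAzer B/G FRET substrate 2.5 h RT; fluorescence intensity read.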
# Potency is the fitted concentration of half-maximal effect.
# Aryl hydrocarbon receptor (Homo sapiens), sequence (P35869 whole entry, looked up): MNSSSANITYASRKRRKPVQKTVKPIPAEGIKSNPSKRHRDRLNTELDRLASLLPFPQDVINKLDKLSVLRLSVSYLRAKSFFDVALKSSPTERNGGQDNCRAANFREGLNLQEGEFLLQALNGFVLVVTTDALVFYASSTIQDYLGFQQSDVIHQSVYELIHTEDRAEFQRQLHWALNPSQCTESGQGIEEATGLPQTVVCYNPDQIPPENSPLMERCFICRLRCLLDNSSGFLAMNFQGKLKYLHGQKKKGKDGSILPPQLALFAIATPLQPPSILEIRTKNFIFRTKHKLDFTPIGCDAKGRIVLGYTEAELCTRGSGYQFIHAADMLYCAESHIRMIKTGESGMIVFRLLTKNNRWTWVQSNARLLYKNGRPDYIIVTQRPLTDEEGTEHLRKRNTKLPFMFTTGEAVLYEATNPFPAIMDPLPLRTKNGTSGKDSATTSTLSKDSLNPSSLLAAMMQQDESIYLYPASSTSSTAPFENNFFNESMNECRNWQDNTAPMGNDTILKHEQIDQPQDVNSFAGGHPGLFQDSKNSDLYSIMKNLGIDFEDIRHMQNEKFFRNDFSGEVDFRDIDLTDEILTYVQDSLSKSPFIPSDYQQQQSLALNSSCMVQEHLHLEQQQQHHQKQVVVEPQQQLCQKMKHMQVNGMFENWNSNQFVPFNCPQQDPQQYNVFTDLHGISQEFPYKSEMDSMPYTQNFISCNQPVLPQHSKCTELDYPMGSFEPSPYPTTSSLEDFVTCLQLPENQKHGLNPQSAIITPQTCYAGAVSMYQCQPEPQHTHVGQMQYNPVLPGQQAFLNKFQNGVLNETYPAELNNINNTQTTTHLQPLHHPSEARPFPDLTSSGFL
# Peroxisome proliferator-activated receptor gamma (Homo sapiens), sequence (P37231 whole entry, looked up): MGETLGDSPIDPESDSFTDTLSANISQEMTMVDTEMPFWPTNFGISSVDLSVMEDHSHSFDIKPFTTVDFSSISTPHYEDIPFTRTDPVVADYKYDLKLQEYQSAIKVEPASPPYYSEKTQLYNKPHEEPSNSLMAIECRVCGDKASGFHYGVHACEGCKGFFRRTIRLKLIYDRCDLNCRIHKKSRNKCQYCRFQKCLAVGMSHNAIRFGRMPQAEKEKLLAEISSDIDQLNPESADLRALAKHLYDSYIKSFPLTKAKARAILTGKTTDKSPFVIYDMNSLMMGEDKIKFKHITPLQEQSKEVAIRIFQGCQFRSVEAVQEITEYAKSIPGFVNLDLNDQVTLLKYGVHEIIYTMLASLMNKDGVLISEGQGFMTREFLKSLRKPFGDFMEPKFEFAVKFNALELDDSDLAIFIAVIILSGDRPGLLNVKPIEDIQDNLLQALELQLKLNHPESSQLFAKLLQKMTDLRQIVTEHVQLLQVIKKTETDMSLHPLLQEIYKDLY
smiles,measurement,setting,value
Oc1ccc(Cl)cc1Sc1cc(Cl)ccc1O,Potency,[1],inactive
same,Potency,[2],inactive
same,Potency,[3],inactive
same,Potency,[4],4.89 µM (active) and 5.96 µM (active)
same,Potency,[5],61 µM (active) and 29.8 µM (active)
same,Potency,[6],38.8 µM (active)
OCc1c[nH]c2ccccc12,Potency,[1],5.14 µM (active)
same,Potency,[7],12.3 µM (active)
same,Potency,[5],inactive
same,Potency,[6],inactive
COc1cc(-c2nc(NC(=O)c3cc4cc(C)cc(C)c4n3CC(=O)O)sc2CCC2CCCCC2)c(OC)cc1Cl,Potency,[1],inactive
same,Potency,[2],inactive
same,Potency,[3],35.7 µM (active)
same,Potency,[4],8.96 µM (active)
same,Potency,[5],14.1 µM (active)
C[n+]1ccn(Cc2ccccc2)c1,Potency,[1],inactive
same,Potency,[2],inactive
same,Potency,[4],inactive
same,Potency,[5],inactive
same,Potency,[6],inactive
c1cc(C(c2ccc(OCC3CO3)cc2)c2ccc(OCC3CO3)cc2)ccc1OCC1CO1 (stereo not given),Potency,[8],54.5 µM (active)
same,Potency,[4],21.9 µM (active)
same,Potency,[6],inactive
CCCCCCCC/C=C\CCCCCCCCOCCO,Potency,[8],79.4 µM (active)
same,Potency,[4],56.8 µM (active)
same,Potency,[5],63.1 µM (active)
same,Potency,[6],28.4 µM (active)
Nc1c2ccccc2nc2ccccc12,Potency,[1],11.9 µM (active) and 13.5 µM (active)
same,Potency,[4],inactive
same,Potency,[9],4.22 µM (active)
same,Potency,[5],24 µM (active)
NC(=O)N1C(=O)C(C(=O)c2cc(Cl)cs2)c2cc(F)c(Cl)cc21 (stereo not given),Potency,[1],24.3 µM (active)
same,Potency,[2],12.2 µM (active)
same,Potency,[4],13.8 µM (active)
same,Potency,[5],8.63 µM (active)
same,Potency,[6],inactive
CN1CCC(Nc2ncc3ncnc(Nc4ccc(F)c(Cl)c4)c3n2)CC1,Potency,[1],13.3 µM (active)
same,Potency,[6],inactive
same,Potency,[10],13.9 µM (active)
O=C(NOCC1CC1)c1ccc(F)c(F)c1Nc1ccc(I)cc1Cl,Potency,[1],inactive
same,Potency,[3],inactive
same,Potency,[4],13.3 µM (active)
same,Potency,[6],29.8 µM (active)
CC(C)n1nc(-c2cc3cc(O)ccc3[nH]2)c2c(N)ncnc21,Potency,[1],3.76 µM (active)
same,Potency,[2],0.75 µM (active)
same,Potency,[5],inactive
CCCN(CCC)c1c([N+](=O)[O-])cc(C(F)(F)F)c(N)c1[N+](=O)[O-],Potency,[8],54.3 µM (active)
same,Potency,[4],19.4 µM (active)
same,Potency,[5],60.9 µM (active)
same,Potency,[6],34.6 µM (active)
OCCN1CCN(CC/C=C2/c3ccccc3Sc3ccc(C(F)(F)F)cc32)CC1,Potency,[1],inactive
same,Potency,[5],29.8 µM (active)
same,Potency,[6],inactive
N=C1N=C(N)c2ccccc21,Potency,[8],61.1 µM (active)
same,Potency,[4],inactive
same,Potency,[9],19.3 µM (active)
same,Potency,[5],54.5 µM (active)
same,Potency,[6],49 µM (active)
CSc1ccc2c(c1)C(N1CCN(C)CC1)Cc1ccccc1S2 (stereo not given),Potency,[1],inactive
same,Potency,[2],29.8 µM (active)
same,Potency,[6],inactive
same,Potency,[10],inactive
COCCCC/C(=N\OCCN)c1ccc(C(F)(F)F)cc1,Potency,[8],inactive
same,Potency,[4],inactive
same,Potency,[5],inactive
same,Potency,[6],inactive
same,Potency,[10],inactive
COc1c(C)c2c(c(O)c1C/C=C(\C)CCC(=O)O)C(=O)OC2,Potency,[1],inactive
same,Potency,[2],inactive
same,Potency,[4],inactive
same,Potency,[6],inactive
same,Potency,[10],inactive
Fc1ccc([C@@H]2CCNC[C@H]2COc2ccc3c(c2)OCO3)cc1,Potency,[1],inactive
same,Potency,[2],26.6 µM (active)
same,Potency,[4],inactive
same,Potency,[5],29.8 µM (active)
Nc1ccccc1O,Potency,[8],67.7 µM (active)
same,Potency,[4],inactive
Cc1cccc2c1cc1ccc3cccc4ccc2c1c34,Potency,[1],0.558 µM (active)
same,Potency,[4],inactive
same,Potency,[5],inactive
same,Potency,[6],inactive
O=c1cccccc1O,Potency,[1],inactive
same,Potency,[2],inactive
same,Potency,[4],inactive
same,Potency,[5],inactive
O=c1c(-c2ccccc2)c1-c1ccccc1,Potency,[1],inactive
same,Potency,[2],inactive
same,Potency,[5],inactive
same,Potency,[6],inactive
CCCCCCOC(=O)c1ccc(O)cc1,Potency,[1],inactive
same,Potency,[2],inactive
same,Potency,[4],inactive
same,Potency,[5],inactive
same,Potency,[6],inactive
same,Potency,[10],inactive
NC(=NCCCCCCN=C(N)/N=C(\N)Nc1ccc(Cl)cc1)/N=C(\N)Nc1ccc(Cl)cc1,Potency,[1],inactive
same,Potency,[2],inactive
same,Potency,[3],inactive
CC1(C)CCC(C)(C)c2cc(C(=O)Nc3ccc(C(=O)O)cc3)ccc21,Potency,[1],inactive
same,Potency,[7],inactive
same,Potency,[4],inactive
same,Potency,[9],inactive
same,Potency,[5],inactive
[Cl][Au]([Cl])[Cl],Potency,[8],27.3 µM (active)
same,Potency,[5],0.77 µM (active)
CCOC(=O)c1nc(C(Cl)(Cl)Cl)n(-c2ccc(Cl)cc2Cl)n1,Potency,[1],inactive
same,Potency,[2],61.1 µM (active)
same,Potency,[3],inactive
same,Potency,[5],24.3 µM (active)
O=C1CCCCCN1SSN1CCCCCC1=O,Potency,[2],inactive
same,Potency,[4],inactive
same,Potency,[9],inactive
same,Potency,[5],inactive
same,Potency,[6],inactive
O=C1c2ccccc2Cc2ccccc21,Potency,[1],inactive
same,Potency,[2],inactive
same,Potency,[4],inactive
same,Potency,[9],inactive
same,Potency,[5],inactive
same,Potency,[6],inactive
same,Potency,[10],inactive
N#CSc1ccc(N)c([N+](=O)[O-])c1,Potency,[8],38.8 µM (active)
same,Potency,[5],inactive
same,Potency,[6],inactive
